In article PMC12136788:
Whole data set: some 24,000 sequences, median “enrichment r” near 0.99, cut for the highest 2% near 3.7. The full list was thinned out, with the highest values kept by preference.

T1: UNK ZnF1-3 (human, UniProt Q9C0B0 31-174)
T1 sequence: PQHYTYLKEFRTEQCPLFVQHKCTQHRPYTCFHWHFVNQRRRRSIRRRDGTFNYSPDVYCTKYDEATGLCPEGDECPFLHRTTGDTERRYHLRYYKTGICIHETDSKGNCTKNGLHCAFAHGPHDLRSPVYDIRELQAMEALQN

B1: chr17:45747064:45747065:+_ENSG00000108424_ENST00000290158|hu_hu|hu_hu_hu_mus_True|38_98 (ssRNA)
RNA: GGGAGUUCUACAGUCCGACGAUCGCCCACAGUCCACGCAGCUGUAUCUCGAACAACUACACUGGGGUCUUUCAUUAGUUCUAUUAGGGUGGGCAUAGCCUGUAUAACUAAUGGUUUCAGUUGAUUAGGCUCUGGUCCUUCCAACAACAGAGGAUUGAGCAUCA
B2: chr1:244855233:244855234:+_ENSG00000121644_ENST00000302550|hu_mus|hu_hu_hu_mus_True|98_98 (ssRNA)
RNA: GGGAGUUCUACAGUCCGACGAUCCAUCAGAUGGUAGGCAUUGCCUUUAUACUCUUUCCCCAGUUCUUCUACAAUUUUCUCUAUAUCAUCUUCUAGAAAGUCCGUACUUCCUAGAACAACAGCUUCUUUAAAUUUAAAUGUUUCCAACAGAGGAUUGAGCAUCA
B3: chr3:10015032:10015033:+_ENSMUSG00000027533_ENSMUST00000029046|mus_mus|mus_mus_mus_hu_True|58_58 (ssRNA)
RNA: GGGAGUUCUACAGUCCGACGAUCGUUUUUACCAUCACAAGUGAUGAUACAAUCUGGCUUGGCCAUUGCGCCCAUUUUCCUAAGAGCUAUUCCCACUCCUAGCUCCUUCAUGUAUUCAUCAAAGCCUUUGCUGUCCACCAGGCGCAACAGAGGAUUGAGCAUCA
B4: chr14:102449733:102449734:+_ENSG00000197102_ENST00000360184|hu_mus|FALSE|FALSE (ssRNA)
RNA: GGGAGUUCUACAGUCCGACGAUCCAGCACCUGGAGCUUCUCGUACUCGUCGUCCCACGUCUGGAAGACUUCGAAGCAAGCCACCAUGACCUUUUCAAACUCUUCAUAGGCUACAUGCAUCAACUUCCGAGUGCCCAAGACCUUCAACAGAGGAUUGAGCAUCA
B5: chr7:107985766:107985767:+_ENSMUSG00000029461_ENSMUST00000049053|mus_hu|FALSE|FALSE (ssRNA)
RNA: GGGAGUUCUACAGUCCGACGAUCCCCUAGGUAAAUUUUUGUAAGCAAGGUGCCCACUAGGUAGGAAGGCUGCAUUUAAUGCUAAUUUACUGUAAGGUCUAGGGAAGUCCUUUCCGCUUCUCUGGGCCUCAGUUUCCUCAUCUGCAACAGAGGAUUGAGCAUCA
B6: chr6:30403744:30403745:+_ENSMUSG00000029775_ENSMUST00000068259|mus_mus|motif|central (ssRNA)
RNA: GGGAGUUCUACAGUCCGACGAUCAGGAGAAGGCUAAACACUGAUUAUCUAUGGAUUUCGAUUGUGUGUGCUUUCACCUUGCGGCAGUGGAUAACGAAAGAUCAGUCAUACUUUUAAUCUAGAAAUGUUAAUAUUUUCAUCAUACAACAGAGGAUUGAGCAUCA
B7: chr11:130013608:130013609:+_ENSG00000084234_ENST00000528499|hu_hu|motif|central (ssRNA)
RNA: GGGAGUUCUACAGUCCGACGAUCAGCAUGUGUCAGACAAUACAAUGGAAGUGGGGUUUCUGAUUAAUUUAAAAAAGAAAACGGCAUCAAAUAUCUGCAAUAGAUCAUUUUUUUCAUUUAAGGUUUAUAUAUCAUAUAUUGUUACAACAGAGGAUUGAGCAUCA
B8: chr14:57341393:57341394:-_ENSMUSG00000021938_ENSMUST00000022507|mus_hu|FALSE|FALSE (ssRNA)
RNA: GGGAGUUCUACAGUCCGACGAUCCUGAAUAUUCAGAAGCUAUAUGAAAUGUAGCUGGAAAUUCCGAUUUCACAGAACAUCAGUGGUUUAUACAAAUUAAACUCCCAUACCCUCCCACCCCCACAUAUACUACUCUAUCUACCCCAACAGAGGAUUGAGCAUCA
B9: chr16:35696996:35696997:-_ENSMUSG00000022848_ENSMUST00000023554|mus_mus|FALSE|FALSE (ssRNA)
RNA: GGGAGUUCUACAGUCCGACGAUCAAGACGGGUCCAGGAGCCAUGCAAUGAGUAUGUUUUUGUUUUUGUUUUUUUUAAAAAUCCAUUAUUUAUAGAAAGAAAUAGGUAUUGGCAAAAAUCUGUCCAAUCAAAUACAAUGACUUCCAACAGAGGAUUGAGCAUCA
B10: chr14:62153831:62153832:-_ENSMUSG00000021930_ENSMUST00000100496|mus_mus|FALSE|FALSE (ssRNA)
RNA: GGGAGUUCUACAGUCCGACGAUCAUAUUUGUUUAAAUAAGAUUAAAUAAGUUGCCUAGAUCUUUUAAACCAAACCUCAGCAUGGUAUAAUGAAUACAUGGGUUCCUUGGACAACAAUUAGAAGCUCAGUGUUCAGCAUGUGUUCAACAGAGGAUUGAGCAUCA
B11: chr10:57235669:57235670:-_ENSMUSG00000019877_ENSMUST00000020027|mus_hu|FALSE|FALSE (ssRNA)
RNA: GGGAGUUCUACAGUCCGACGAUCAAAUUGUGGAAUACAAUGUCUACACACAGAAUAAGGUUGGGGAAUUAAGCUGAAUUGUUAUAUUCCAUUCACAUUAAUAAAUAUUUUUAAAGAAGAAAUUGUAGAUUUUAAAAGCUUCAUCAACAGAGGAUUGAGCAUCA
B12: chr17:64801638:64801639:+_ENSG00000154229_ENST00000413366|hu_mus|hu_hu_hu_mus_False|28_38 (ssRNA)
RNA: GGGAGUUCUACAGUCCGACGAUCUAUAUAUAUAUAUACAUAUGUACACAUAUAUAGUAAAACCCUAGUUAAACGUGUAAAGUAGCCAUUCAUUUUUGAAAUUUUAUCUACAUUUAAAAAUUAAUAUAUCUGAUAGAGUGCCAGCAACAGAGGAUUGAGCAUCA
B13: 98287512_98287632_2604_3pUTR_ENSG00000180543_ENST00000322128|human|control|control (ssRNA)
RNA: GGGAGUUCUACAGUCCGACGAUCUACCUCCCCAGCUGUAUGUAGAAAAAUGUGGUUUUUCAGUUGUUUUCUCUGUGGUACUAUUUAAACAAAAUAAAAAAGAAUAAGGAAAGAAGGAAGGGGAAGGCAGAAGAGGAGGAAAGGCAACAGAGGAUUGAGCAUCA
B14: 48457567_48458910_1668_CDS_ENSG00000079387_ENST00000551330|human|control|control (ssRNA)
RNA: GGGAGUUCUACAGUCCGACGAUCGAGAACUUCAUCCUGAUUCCCAUUACGAAAUACAUUCUUUAUUUCUUUCUCCAUUUCCUCUGUAAUUUCAGGAAAUUCAUCUUCACUAUCAGUUAAUUUAUGACCUUUUUUUUGUGUUUCCAACAGAGGAUUGAGCAUCA
B15: chr14:49633609:49633610:-_ENSMUSG00000061244_ENSMUST00000162175|mus_mus|FALSE|FALSE (ssRNA)
RNA: GGGAGUUCUACAGUCCGACGAUCCAUUCAUUUUCUGACACCAACAUUUUCCAGGAUUAUAACAGUCAUGUAGGUUUAUAGAAUUUGAAAUUUAUAAAUUAAAGUAUAGAAUUCAACAUAACAGGGAAAAGAUAAAAAUACAGCCAACAGAGGAUUGAGCAUCA
B16: chr4:140213729:140213730:-_ENSG00000109390_ENST00000265500|hu_mus|FALSE|FALSE (ssRNA)
RNA: GGGAGUUCUACAGUCCGACGAUCGAAGCUGACUGUAUUAUUUCCAAAGUUUAUUCCAAUCCAUUUCUUCUUUUAUACUCCAAAACAUCUUCAUUGUGUGUUUGGAUGAGCUACAAGAUAAUGGUUAAAAUUAGAAAUGUGAGCCAACAGAGGAUUGAGCAUCA
B17: chr4:136876768:136876769:-_ENSMUSG00000006699_ENSMUST00000051477|mus_mus|FALSE|FALSE (ssRNA)
RNA: GGGAGUUCUACAGUCCGACGAUCAAACAACAAACGUUUGUGGGGAUUUUUGUUUUUUUUUUUAAACAAAGAAAACAAAAACUAGCACUCAUUGCUUUUCAGACAAUACAUAAUUAUUCAAAAUUAACUAUUACUGGAAGGGCACAACAGAGGAUUGAGCAUCA
B18: chr7:141450121:141450122:+_ENSG00000106028_ENST00000265304|hu_mus|hu_hu_hu_mus_True|68_68 (ssRNA)
RNA: GGGAGUUCUACAGUCCGACGAUCUCAUCCGUUCUAUGCCUUUUCUUUUGUCUGGUCACUCAGAAAUAUAAUAUUAUCAGCUAUGAUUGUUGUUGCUUGCCGCCUCACAUUGUUUUUAUCCAUGUACUCGCCAUAGUCCACUUUCAACAGAGGAUUGAGCAUCA
B19: chr11:80063784:80063785:+_ENSMUSG00000017686_ENSMUST00000092857|mus_mus|FALSE|FALSE (ssRNA)
RNA: GGGAGUUCUACAGUCCGACGAUCCAUUAGGUUUCUUCCAAGGAGAGACUGAAGAACUCCAGUUUUCCCACAGCCUUUCACUCCAAUUACAUUACACCUGAACACAUUUCUCUGAGUCUGUUUUUUCUGCAGGUCAAUCUUUUUCAACAGAGGAUUGAGCAUCA
B20: chr9:95013113:95013114:-_ENSG00000196305_ENST00000443024|hu_hu|hu_hu_hu_mus_False|58_58 (ssRNA)
RNA: GGGAGUUCUACAGUCCGACGAUCCUCAGUCAGAAAGGGCGUGUAAGGGGCCAUCAGUCUGCACAGAGAAAGCAGGACACUAAACAAUGUCUCCAGAGCCAUGACACAGUCUUCCACCCCACUCUCACCCUUUAACCUCCUCCUCAACAGAGGAUUGAGCAUCA
B21: 76184225_76186117_1027_CDS_ENSG00000119685_ENST00000298832|human|control|control (ssRNA)
RNA: GGGAGUUCUACAGUCCGACGAUCCCAUUUGUUUCCAUAAUCCUCCACUUCUGGAUCGUCACAACUGACGUAAUCUCCACUUUUCUUGUUGACACUGUAGUUUGUCAGAUGCAUGAACUGGUUCCGAAUGUUCUUGGCUCCUUGCAACAGAGGAUUGAGCAUCA
B22: chr11:31958201:31958202:+_ENSMUSG00000020297_ENSMUST00000020537|mus_mus|FALSE|FALSE (ssRNA)
RNA: GGGAGUUCUACAGUCCGACGAUCCCAUGAGUUUGUGCAAAUCUUGCAAGCUCACCAUUGAGUGGUACUCUGUGCAUUCCUAGUUGAGAAAUGCCAACAUCACCUUCCUCUCCAAAUCAGCCUUGCCUGCCAUCGCUGUGCUUCCAACAGAGGAUUGAGCAUCA

Biological target: T1, UNK ZnF1-3
Experiment: nsRBNS (natural sequence RNA bind-n-seq); RBNS binding buffer (assumed for nsRBNS): 25 mM Tris pH 7.5, 150 mM KCl, 3 mM MgCl2, 0.01% Triton X-100, 500 ug/ml BSA, 20 U/ml SUPERase-In, 4 C; UNK is unkempt and MSI1 is Musashi-1; names of the RNAs are library labels; protein concentration not given here; high values mean tight binding

Row | Binder | binding signal [enrichment R]
1 | B1 | 0.573
2 | B2 | 1.59
3 | B3 | 0.594
4 | B4 | 1.2
5 | B5 | 0.876
6 | B6 | 0.934
7 | B7 | 5.2
8 | B8 | 4.65
9 | B9 | 2.16
10 | B10 | 0.982
11 | B11 | 6.49
12 | B12 | 2.54
13 | B13 | 3.05
14 | B14 | 0.373
15 | B15 | 5.9
16 | B16 | 1.21
17 | B17 | 0.695
18 | B18 | 0.465
19 | B19 | 0.484
20 | B20 | 1.48
21 | B21 | 0.4
22 | B22 | 0.67
